Assay results: article PMC7862700, “An all-to-all approach to the identification of sequence-specific readers for epigenetic DNA modifications on cytosine”

Legend:
Assay in all cases: DAPPL (digital affinity profiling via proximity ligation, sequencing); 10 mM Tris-HCl pH 7.5, 50 mM NaCl, 1 mM DTT, 4% glycerol, room temperature, 30 min; GST-TFs on glutathione beads, 16-mer random dsDNA library, 0.1% formaldehyde crosslink after washing; high values mean tight binding
[1] = target: T1, FLI1 (Homo sapiens, UniProt Q01543 1-452); conditions: protein: recombinant; tags: N-terminal GST; dsDNA, one strand shown
T1 sequence: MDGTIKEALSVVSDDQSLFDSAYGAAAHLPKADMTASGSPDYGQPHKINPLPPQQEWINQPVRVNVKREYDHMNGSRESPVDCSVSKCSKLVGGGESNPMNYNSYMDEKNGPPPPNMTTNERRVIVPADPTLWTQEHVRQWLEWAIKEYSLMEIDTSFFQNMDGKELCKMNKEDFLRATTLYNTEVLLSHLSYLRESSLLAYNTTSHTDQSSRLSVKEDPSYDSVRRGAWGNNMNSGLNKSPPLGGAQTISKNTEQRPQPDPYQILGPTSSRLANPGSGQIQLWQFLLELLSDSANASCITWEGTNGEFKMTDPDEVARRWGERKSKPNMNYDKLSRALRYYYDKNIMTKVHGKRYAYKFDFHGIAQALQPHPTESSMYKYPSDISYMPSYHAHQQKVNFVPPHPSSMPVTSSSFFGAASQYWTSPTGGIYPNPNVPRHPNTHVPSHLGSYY
How it was run: (§1)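 Binding signal is defined as a hexamer's read frequency for one factor over its frequency for the tag-only sample. To obtain reads, GST-fused human transcription factors were expressed in yeast, captured on glutathione beads, barcoded with DNA and pooled with that sample. Pools met 200 nmole of a 16-mer random double-stranded DNA library in Tris/NaCl/DTT/glycerol buffer for 30 min at room temperature before washing, 0.1% formaldehyde crosslinking, proximity ligation (BsaI/T4 ligase, 1 h, 37 °C), PCR and Illumina NextSeq500 sequencing.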

[2] = target: T2, GABPA (Homo sapiens, UniProt Q06546 1-454); conditions: protein: recombinant; tags: N-terminal GST; dsDNA, one strand shown
T2 sequence: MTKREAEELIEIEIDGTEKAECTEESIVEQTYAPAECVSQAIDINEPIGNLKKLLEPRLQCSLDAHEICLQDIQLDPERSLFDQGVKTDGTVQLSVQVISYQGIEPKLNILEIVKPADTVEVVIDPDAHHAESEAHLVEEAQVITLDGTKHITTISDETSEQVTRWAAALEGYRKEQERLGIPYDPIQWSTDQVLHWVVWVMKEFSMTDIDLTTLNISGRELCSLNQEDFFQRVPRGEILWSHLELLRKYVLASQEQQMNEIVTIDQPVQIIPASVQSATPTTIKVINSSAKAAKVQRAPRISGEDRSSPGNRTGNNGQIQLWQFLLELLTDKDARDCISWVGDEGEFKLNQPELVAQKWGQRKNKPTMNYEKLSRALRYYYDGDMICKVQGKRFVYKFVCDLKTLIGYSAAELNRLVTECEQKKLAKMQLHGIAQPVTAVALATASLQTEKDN
How it was run: as §1

[3] = target: T3, ERG (Homo sapiens, UniProt P11308 1-479); conditions: protein: recombinant; tags: N-terminal GST; dsDNA, one strand shown
T3 sequence: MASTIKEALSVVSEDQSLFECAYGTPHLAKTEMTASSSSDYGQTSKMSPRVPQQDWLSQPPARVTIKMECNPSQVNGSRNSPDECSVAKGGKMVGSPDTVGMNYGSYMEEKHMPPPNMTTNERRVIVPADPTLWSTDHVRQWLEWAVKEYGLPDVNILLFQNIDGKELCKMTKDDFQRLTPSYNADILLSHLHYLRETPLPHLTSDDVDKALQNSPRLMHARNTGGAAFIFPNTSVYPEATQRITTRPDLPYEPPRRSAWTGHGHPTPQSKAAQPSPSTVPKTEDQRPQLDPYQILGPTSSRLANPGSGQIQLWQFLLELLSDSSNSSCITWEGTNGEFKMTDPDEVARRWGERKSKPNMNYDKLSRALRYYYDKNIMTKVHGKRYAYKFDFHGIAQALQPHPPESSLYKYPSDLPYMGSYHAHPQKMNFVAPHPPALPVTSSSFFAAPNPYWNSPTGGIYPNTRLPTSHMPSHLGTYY
How it was run: as §1

[4] = target: ELF1 (Homo sapiens, UniProt P32519 1-619); conditions: protein: recombinant; tags: N-terminal GST; dsDNA, one strand shown
How it was run: as §1

[5] = target: SPIB (Homo sapiens, UniProt Q01892 1-262); conditions: protein: recombinant; tags: N-terminal GST; dsDNA, one strand shown
How it was run: as §1

[6] = target: T4, ELK3 (Homo sapiens, UniProt P41970 1-407); conditions: protein: recombinant; tags: N-terminal GST; dsDNA, one strand shown
T4 sequence: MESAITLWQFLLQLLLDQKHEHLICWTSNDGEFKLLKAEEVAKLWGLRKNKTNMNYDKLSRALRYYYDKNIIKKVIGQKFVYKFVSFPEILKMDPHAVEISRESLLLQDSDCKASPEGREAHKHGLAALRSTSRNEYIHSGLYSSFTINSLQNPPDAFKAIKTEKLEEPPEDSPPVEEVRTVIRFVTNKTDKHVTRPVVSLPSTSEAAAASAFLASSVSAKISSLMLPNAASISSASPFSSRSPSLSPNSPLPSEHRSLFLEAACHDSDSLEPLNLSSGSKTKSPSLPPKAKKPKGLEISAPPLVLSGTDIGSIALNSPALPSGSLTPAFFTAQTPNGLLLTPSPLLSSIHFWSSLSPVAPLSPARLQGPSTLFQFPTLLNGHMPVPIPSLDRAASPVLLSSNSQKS
How it was run: as §1

[7] = target: T5, FEV (Homo sapiens, UniProt Q99581 1-238); conditions: protein: recombinant; tags: N-terminal GST; dsDNA, one strand shown
T5 sequence: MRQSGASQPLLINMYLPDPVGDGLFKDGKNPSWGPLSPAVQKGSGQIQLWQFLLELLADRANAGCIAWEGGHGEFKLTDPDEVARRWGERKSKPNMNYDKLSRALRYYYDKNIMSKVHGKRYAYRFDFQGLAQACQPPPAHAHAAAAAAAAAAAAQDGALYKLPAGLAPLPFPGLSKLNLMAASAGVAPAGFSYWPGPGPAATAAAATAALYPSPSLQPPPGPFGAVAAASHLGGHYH
How it was run: as §1

[8] = target: T6, ELK4 (Homo sapiens, UniProt P28324-2 1-405); conditions: protein: recombinant; tags: N-terminal GST; dsDNA, one strand shown
T6 sequence: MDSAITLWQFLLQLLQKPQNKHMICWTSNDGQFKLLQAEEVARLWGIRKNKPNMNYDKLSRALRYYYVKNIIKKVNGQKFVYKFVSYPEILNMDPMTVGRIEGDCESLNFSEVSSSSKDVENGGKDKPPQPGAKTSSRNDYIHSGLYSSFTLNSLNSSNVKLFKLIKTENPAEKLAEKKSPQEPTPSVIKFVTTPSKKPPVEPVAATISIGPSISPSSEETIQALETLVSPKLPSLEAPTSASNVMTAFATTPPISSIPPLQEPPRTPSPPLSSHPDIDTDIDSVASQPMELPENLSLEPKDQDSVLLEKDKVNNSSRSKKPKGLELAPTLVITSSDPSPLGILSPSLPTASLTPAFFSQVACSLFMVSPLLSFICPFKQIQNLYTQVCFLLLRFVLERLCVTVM
How it was run: as §1

[9] = target: ETV1 (Homo sapiens, UniProt P50549 1-477); conditions: protein: recombinant; tags: N-terminal GST; dsDNA, one strand shown
How it was run: as §1

[10] = target: T7, ERF (Homo sapiens, UniProt P50548 1-548); conditions: protein: recombinant; tags: N-terminal GST; dsDNA, one strand shown
T7 sequence: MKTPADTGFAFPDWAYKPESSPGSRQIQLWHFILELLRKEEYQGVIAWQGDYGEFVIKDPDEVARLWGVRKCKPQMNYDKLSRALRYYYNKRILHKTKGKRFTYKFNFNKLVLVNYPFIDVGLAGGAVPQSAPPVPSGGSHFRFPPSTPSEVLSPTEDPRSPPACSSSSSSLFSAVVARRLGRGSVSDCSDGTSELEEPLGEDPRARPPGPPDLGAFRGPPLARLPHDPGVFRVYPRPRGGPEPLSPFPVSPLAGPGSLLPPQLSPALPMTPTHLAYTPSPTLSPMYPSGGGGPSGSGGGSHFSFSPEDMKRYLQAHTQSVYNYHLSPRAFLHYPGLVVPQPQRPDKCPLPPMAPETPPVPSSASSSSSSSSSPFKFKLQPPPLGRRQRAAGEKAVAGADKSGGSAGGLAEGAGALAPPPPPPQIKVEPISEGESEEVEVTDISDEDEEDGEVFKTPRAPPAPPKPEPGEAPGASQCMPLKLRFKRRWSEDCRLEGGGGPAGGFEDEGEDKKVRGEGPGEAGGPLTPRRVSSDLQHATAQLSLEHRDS
How it was run: as §1

[11] = target: T8, ETV3L (Homo sapiens, UniProt Q6ZN32 1-361); conditions: protein: recombinant; tags: N-terminal GST; dsDNA, one strand shown
T8 sequence: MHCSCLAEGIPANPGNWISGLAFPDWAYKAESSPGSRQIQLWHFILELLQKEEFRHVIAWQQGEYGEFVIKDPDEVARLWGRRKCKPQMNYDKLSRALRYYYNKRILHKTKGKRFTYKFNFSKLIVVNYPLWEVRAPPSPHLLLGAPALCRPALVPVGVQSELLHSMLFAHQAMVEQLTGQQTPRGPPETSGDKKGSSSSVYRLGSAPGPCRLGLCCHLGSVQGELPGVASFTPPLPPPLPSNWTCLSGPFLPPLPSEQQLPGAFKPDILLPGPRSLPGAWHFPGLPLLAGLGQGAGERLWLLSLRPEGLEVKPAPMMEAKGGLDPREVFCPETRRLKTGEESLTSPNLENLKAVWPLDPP
How it was run: as §1

[12] = target: T9, ETS2 (Homo sapiens, UniProt P15036 1-469); conditions: protein: recombinant; tags: N-terminal GST; dsDNA, one strand shown
T9 sequence: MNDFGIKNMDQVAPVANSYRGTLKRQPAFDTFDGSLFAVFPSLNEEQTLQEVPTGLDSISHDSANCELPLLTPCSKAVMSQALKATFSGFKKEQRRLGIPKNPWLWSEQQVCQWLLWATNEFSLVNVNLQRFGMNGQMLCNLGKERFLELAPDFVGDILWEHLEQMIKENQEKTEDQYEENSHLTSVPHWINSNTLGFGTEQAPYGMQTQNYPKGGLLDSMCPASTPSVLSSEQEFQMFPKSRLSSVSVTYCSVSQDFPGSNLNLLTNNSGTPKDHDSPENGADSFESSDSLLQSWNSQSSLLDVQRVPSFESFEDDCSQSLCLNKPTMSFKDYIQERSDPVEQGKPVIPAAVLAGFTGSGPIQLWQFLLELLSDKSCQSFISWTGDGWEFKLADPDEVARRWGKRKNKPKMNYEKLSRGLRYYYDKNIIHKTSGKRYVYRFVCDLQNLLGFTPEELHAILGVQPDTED
How it was run: as §1

[13] = target: T10, SPDEF (Homo sapiens, UniProt O95238 1-335); conditions: protein: recombinant; tags: N-terminal GST; dsDNA, one strand shown
T10 sequence: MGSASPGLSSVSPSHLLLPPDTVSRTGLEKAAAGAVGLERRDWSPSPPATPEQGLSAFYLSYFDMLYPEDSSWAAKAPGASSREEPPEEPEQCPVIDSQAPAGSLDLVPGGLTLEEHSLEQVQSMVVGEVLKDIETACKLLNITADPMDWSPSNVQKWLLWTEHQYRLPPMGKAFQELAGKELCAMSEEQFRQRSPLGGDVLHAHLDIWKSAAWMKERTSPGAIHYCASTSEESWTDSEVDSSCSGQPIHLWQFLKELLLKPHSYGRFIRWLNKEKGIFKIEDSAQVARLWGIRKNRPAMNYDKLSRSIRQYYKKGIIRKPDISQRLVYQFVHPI
How it was run: as §1

[14] = target: HSF1 (Homo sapiens, UniProt Q00613 1-529); conditions: protein: recombinant; tags: N-terminal GST; chain copies: 3; dsDNA, one strand shown
How it was run: as §1

HSF1, sequence (Q00613 whole entry): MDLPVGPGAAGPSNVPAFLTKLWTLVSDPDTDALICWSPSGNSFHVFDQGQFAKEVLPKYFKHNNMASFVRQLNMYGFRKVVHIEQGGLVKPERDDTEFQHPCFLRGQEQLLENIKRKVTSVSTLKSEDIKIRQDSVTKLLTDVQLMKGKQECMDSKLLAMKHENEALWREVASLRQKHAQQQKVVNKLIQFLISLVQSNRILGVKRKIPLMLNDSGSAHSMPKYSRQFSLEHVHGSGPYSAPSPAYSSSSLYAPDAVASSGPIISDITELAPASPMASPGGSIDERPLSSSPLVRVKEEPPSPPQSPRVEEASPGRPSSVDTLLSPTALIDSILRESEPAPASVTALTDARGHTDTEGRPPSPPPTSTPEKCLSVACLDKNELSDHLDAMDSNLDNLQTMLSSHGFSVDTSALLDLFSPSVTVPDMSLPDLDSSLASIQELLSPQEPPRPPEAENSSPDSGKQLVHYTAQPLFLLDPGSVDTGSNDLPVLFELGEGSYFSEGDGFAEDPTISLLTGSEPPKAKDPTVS
ETV1, sequence (P50549 whole entry): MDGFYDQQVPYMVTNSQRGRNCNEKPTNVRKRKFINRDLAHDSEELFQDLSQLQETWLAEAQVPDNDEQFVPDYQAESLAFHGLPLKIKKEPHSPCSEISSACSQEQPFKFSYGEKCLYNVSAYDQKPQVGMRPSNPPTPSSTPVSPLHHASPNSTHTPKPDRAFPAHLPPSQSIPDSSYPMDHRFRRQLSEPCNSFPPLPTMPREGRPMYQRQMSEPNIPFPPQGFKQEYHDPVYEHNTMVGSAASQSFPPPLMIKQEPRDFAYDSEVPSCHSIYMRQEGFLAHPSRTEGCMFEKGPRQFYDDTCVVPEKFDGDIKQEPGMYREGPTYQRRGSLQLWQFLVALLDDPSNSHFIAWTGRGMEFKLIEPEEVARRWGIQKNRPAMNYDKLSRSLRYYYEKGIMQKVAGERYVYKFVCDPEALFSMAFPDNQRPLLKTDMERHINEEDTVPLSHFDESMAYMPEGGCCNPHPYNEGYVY
ELF1, sequence (P32519 whole entry): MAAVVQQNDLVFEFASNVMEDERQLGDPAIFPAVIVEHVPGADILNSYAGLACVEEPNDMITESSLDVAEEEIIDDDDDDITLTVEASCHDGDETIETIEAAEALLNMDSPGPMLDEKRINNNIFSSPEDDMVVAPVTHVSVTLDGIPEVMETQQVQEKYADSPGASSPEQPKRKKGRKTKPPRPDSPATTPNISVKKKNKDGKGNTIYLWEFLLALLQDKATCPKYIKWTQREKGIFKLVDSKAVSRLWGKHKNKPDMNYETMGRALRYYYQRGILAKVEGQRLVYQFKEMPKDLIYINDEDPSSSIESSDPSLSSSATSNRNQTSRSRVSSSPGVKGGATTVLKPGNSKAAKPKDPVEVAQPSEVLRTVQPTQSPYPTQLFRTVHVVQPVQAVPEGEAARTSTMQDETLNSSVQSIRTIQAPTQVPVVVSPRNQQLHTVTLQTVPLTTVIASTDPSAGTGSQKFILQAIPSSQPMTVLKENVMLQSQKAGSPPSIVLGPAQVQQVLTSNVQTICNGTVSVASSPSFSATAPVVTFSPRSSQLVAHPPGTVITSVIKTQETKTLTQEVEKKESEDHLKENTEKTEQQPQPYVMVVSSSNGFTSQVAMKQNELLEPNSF
SPIB, sequence (Q01892 whole entry): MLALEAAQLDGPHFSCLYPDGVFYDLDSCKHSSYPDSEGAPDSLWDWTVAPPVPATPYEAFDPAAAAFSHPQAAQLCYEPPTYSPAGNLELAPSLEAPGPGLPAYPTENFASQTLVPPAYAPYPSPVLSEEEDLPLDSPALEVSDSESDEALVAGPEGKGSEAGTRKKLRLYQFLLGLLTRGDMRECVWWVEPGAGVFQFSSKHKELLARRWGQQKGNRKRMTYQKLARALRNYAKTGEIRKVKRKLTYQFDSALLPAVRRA

Row | Sequence | binding signal [1] | binding signal [2] | binding signal [3] | binding signal [4] | binding signal [5] | binding signal [6] | binding signal [7] | binding signal [8] | binding signal [9] | binding signal [10] | binding signal [11] | binding signal [12] | binding signal [13] | binding signal [14]
1 | CGGGCT | 1.05 fold enrichment (6-mer frequency, TF over GST control) | 1.05 fold enrichment (6-mer frequency, TF over GST control) | 1.02 fold enrichment (6-mer frequency, TF over GST control) | 1.04 fold enrichment (6-mer frequency, TF over GST control) | 1.13 fold enrichment (6-mer frequency, TF over GST control) | 1.14 fold enrichment (6-mer frequency, TF over GST control) | 1.01 fold enrichment (6-mer frequency, TF over GST control) | 1.18 fold enrichment (6-mer frequency, TF over GST control) | 1.07 fold enrichment (6-mer frequency, TF over GST control) | 1.05 fold enrichment (6-mer frequency, TF over GST control) | 1.01 fold enrichment (6-mer frequency, TF over GST control) | 1.07 fold enrichment (6-mer frequency, TF over GST control) | 1.07 fold enrichment (6-mer frequency, TF over GST control) | 
2 | AGGAAT |  |  |  |  |  |  |  |  |  |  |  |  |  | 1.01 fold enrichment (6-mer frequency, TF over GST control)
